Inconclusive results are not listed. The source made the active and inactive calls. Rule for the calls: active = hit-call score of the fitted dose curve at least 0.9, where 1 is the maximum; inconclusive = response in the unintended direction; inactive = score below 0.9.

As usually defined, the AC50 is the concentration at which the activity in the assay is half-maximal.

Assay [1] is described as follows: TOX21_p53_BLA_p3_viability: Viability Assessment in the Tox21 HCT-116 p53 Agonism Beta-lactamase Assay, Phase 3 (AID 2283593).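 Note: cells exposed to compound for 16 h before reading.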 A digest of the protocol:
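Cellular ATP was quantified by CellTiter-Glo luminescence, read after 30 min at room temperature. Beforehand, HCT116 cells (4000/well) received compound 5 h post-seeding, 217-fold diluted from DMSO, then incubated 16 h at 37C.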

The nature of assay [2]: TOX21_p53_BLA_p4_viability: Viability Assessment in the Tox21 HCT-116 p53 Agonism Beta-lactamase Assay, Phase 4 (AID 2283597).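 Note: hits lower the luminescence signal meaning cytotoxicity.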 A digest of the protocol:
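Cytotoxicity was inferred from loss of CellTiter-Glo luminescence. HCT116 cells had been dosed with compounds after 5 h plating, incubated 16 h at 37C and 5% CO2, and exposed to the CCF4-AM substrate for 2 h.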

The target in assay [3] is Cellular tumor antigen p53 (Homo sapiens) (UniProt P04637). The experiment in a line: TOX21_p53_BLA_p5_ratio: Tox21 HCT-116 p53 Agonism Beta-lactamase Assay, Ratio, Phase 5 (AID 2283599). A digest of the protocol:
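Beta-lactamase reporter ratio (blue 460 nm over green 530 nm, 405 nm excitation) after 2 h CCF4-AM loading, in HCT-116 cells exposed 16 h at 37 C to compounds pinned at 217-fold dilution. Increases relative to DMSO baseline scored.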

A short description of assay [4]: TOX21_p53_BLA_p5_viability: Viability Assessment in the Tox21 HCT-116 p53 Agonism Beta-lactamase Assay, Phase 5 (AID 2283600). The essentials:
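Luciferase-coupled ATP quantitation of cells treated for 16 h (37C, 5% CO2) with test chemicals delivered in DMSO via a 217-fold dilution; 4000 cells/well; reagent incubated 30 min at room temperature before luminescence reading.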

Assay [5] addresses Cellular tumor antigen p53 (Homo sapiens) (UniProt P04637). Description: TOX21_p53_BLA_p3_ratio: Tox21 HCT-116 p53 Agonism Beta-lactamase Assay, Ratio, Phase 3 (AID 2283596). A digest of the protocol:
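Cells were seeded at 4000/well, rested 5 h at 37C, then dosed with DMSO compound solutions (217-fold dilution) for 16 h. CCF4-AM substrate was loaded for 2 h at room temperature, and the 460/530 nm emission ratio was fitted for gain of signal versus DMSO.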

Assay [6] shares this target. Description: TOX21_p53_BLA_p4_ratio: Tox21 HCT-116 p53 Agonism Beta-lactamase Assay, Ratio, Phase 4 (AID 2283601). The essentials: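 Signal is the blue/green (460nm/530nm) ratio of cleaved versus uncleaved CCF4-AM substrate, read after 2 h substrate loading. Cells were HCT116 carrying the p53-responsive beta-lactamase reporter, dosed 16 h at 37C, 5% CO2; CellTiter-Glo measured in parallel.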

Assay [7] shares this target. Description: TOX21_p53_BLA_p2_ratio: Tox21 HCT-116 p53 Agonism Beta-lactamase Assay, Ratio, Phase 2 (AID 2283592). A digest of the protocol:
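Ratio endpoint: beta-lactamase cleavage of CCF4-AM, blue (460 nm) over green (530 nm). HCT116 reporter line; 16 h treatment, 37C; substrate 2 h RT.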

Assay [8] has as its target Thyroid hormone receptor alpha (Rattus norvegicus) + Thyroid hormone receptor beta (Rattus norvegicus) (UniProt P18113+P63059). Description: TOX21_TR_LUC_GH3_Antagonist_Followup: Tox21 GH3 Thyroid Hormone Receptor Antagonism Luciferase Follow-Up Assay (AID 2283942). A digest of the protocol: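 Loss of T3-driven (1.0 nM final) reporter activity in GH3 cells was read by ONE-Glo luminescence after 24 h incubation at 37C; 15-point compound series spanned 92 uM to 5nM final, 1,500 cells/well.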

Another assay has as its target THRA (gene 7067) (UniProt P10827). Description: TOX21_TRA_COA_Antagonist_Followup_ratio: Tox21 Thyroid Hormone Receptor alpha Antagonism through Coactivator Recruitment Follow-Up Assay, Ratio (AID 2283953). A digest of the protocol: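 We measured antagonism of T3-type coactivator recruitment using a TR-FRET ratio (emission 520 and 495 nm) between a Tb-labelled anti-GST antibody on TRα LBD (2.5 nM) and SRC-2 peptide (200 nM). Activity was scaled between DMSO and T3 wells.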

In a further assay the target is THRB (gene 7068) (UniProt P10828). The experiment in a line: TOX21_TRB_COA_Antagonist_Followup_ratio: Tox21 Thyroid Hormone Receptor beta Antagonism through Coactivator Recruitment Follow-Up Assay, Ratio (AID 2283967). A digest of the protocol:
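Coactivator recruitment to the GST-tagged TRb ligand-binding domain (5.0 nM) was read as the 520/495 nm TR-FRET ratio, using 200 nM fluorescein SRC-2 peptide and 2 nM terbium anti-GST. Scaled between DMSO and T3 wells; loss of signal fitted.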

Assay [9] is described as follows: TOX21_TR_RXR_BLA_Antagonist_Followup_viability: Viability Assessment in the Tox21 Thyroid Hormone Receptor beta Retinoid X Receptor alpha (RXRa) Antagonism Beta-lactamase (BLA) Follow-Up Assay (AID 2283979). The essentials: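 Follow-up compounds (11 concentrations, triplicate) were incubated 16 h at 37C/5% CO2 with HEK293T RXRa-bla cells seeded at 2,500/well in charcoal-stripped-serum medium. ATP content by CellTiter-Glo luminescence gave viability; curves fitted in both directions against DMSO.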

Assay [10] concerns the target PGR (gene 5241) (UniProt P06401). Description: TOX21_PR_BLA_Followup_Antagonist_ratio: Tox21 HEK293 Progesterone Receptor (PR) Antagonism Beta-lactamase Follow-Up Assay, Ratio (AID 2283934).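 Note: PR-UAS-bla HEK293T cells stimulated with 1 nM R5020 agonist for 16 hr.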 The essentials: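 Measured in PR-UAS-bla HEK293T cells co-treated with compound and 1 nM promegestone for 16 hr; beta-lactamase ratio read after 2 h FRET substrate loading, with parallel CellTiter-Glo cytotoxicity.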

A short description of assay [11]: TOX21_PR_BLA_Followup_Agonist_viability: Viability Assessment in the Tox21 HEK293 Progesterone Receptor (PR) Agonism Beta-lactamase Follow-Up Assay (AID 2283935).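 Note: signal loss means lower viability so actives are cytotoxic.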 A digest of the protocol:
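Viability is read as CellTiter-Glo luminescence, where loss of signal indicates cytotoxicity. The cells are PR-UAS-bla HEK293T given compounds for 16 hr at 37C and 5% CO2, in the same wells used for the bla readout.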

The nature of assay [12]: TOX21_PR_BLA_Followup_Antagonist_viability: Viability Assessment in the Tox21 HEK293 Progesterone Receptor (PR) Antagonism Beta-lactamase Follow-Up Assay (AID 2283936).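 Note: cells exposed to compound with R5020 agonist for 16 h; hits lower the luminescence signal meaning cytotoxicity.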 A digest of the protocol:
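PR-UAS-bla HEK293T cells in medium with 2% charcoal-stripped FBS were treated with compounds plus R5020 for 16 hr at 37C. After the beta-lactamase read, CellTiter-Glo was added to the same wells and luminescence read after 30 min at room temperature.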

Assay [13] deals with PGR (gene 5241) (UniProt P06401). Description: TOX21_PR_LUC_Followup_Antagonist: Tox21 HEK293 Progesterone Receptor (PR) Antagonism Luciferase Follow-Up Assay (AID 2283938).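 Note: curve fitted upward as signal gain over DMSO baseline despite antagonist label.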 A digest of the protocol:
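HEK293-PR-A-luc cells were precultured 5 days in medium with 10% charcoal-stripped FBS, seeded 3,000/well, then exposed to compounds in DMSO for 16 h at 37C. Luciferase was read by ONE-Glo luminescence after 30 min at room temperature.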

Cellular tumor antigen p53 (Homo sapiens), sequence (P04637 whole entry, looked up): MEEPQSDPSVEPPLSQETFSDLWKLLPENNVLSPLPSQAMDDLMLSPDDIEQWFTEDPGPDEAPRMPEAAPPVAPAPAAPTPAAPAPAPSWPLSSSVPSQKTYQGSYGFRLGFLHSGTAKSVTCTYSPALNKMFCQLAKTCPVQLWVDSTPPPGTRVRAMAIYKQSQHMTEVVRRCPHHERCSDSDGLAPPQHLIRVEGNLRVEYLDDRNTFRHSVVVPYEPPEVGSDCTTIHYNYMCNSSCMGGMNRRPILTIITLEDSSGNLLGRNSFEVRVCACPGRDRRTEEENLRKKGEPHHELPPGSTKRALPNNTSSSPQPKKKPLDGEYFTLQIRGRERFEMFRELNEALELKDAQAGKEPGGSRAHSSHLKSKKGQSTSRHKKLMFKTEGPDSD
PGR (gene 5241), sequence (P06401 whole entry, looked up): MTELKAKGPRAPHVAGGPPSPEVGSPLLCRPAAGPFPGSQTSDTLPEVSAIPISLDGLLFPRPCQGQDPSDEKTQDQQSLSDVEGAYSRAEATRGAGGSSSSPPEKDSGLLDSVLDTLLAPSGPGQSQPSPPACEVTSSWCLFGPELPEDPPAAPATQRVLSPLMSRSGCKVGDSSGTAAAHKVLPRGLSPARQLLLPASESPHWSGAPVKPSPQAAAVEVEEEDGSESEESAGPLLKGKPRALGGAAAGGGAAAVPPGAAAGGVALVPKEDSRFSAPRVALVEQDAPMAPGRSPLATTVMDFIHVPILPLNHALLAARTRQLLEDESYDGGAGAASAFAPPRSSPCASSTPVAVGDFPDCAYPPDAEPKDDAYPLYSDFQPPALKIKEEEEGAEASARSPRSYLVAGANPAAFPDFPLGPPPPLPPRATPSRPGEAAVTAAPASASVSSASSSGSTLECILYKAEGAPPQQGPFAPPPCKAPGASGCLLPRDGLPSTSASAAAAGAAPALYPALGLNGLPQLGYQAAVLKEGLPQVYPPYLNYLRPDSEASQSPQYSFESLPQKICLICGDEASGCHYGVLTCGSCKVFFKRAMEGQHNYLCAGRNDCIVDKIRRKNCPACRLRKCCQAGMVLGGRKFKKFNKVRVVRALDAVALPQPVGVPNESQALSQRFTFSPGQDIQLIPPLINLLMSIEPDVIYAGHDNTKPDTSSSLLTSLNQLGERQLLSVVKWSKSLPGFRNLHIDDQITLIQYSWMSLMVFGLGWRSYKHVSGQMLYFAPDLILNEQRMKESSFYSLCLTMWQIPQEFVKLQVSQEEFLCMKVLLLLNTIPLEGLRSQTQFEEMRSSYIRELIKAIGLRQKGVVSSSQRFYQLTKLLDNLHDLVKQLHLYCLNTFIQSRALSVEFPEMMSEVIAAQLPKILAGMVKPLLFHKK
THRA (gene 7067), sequence (P10827 whole entry, looked up, the tested form may be a part): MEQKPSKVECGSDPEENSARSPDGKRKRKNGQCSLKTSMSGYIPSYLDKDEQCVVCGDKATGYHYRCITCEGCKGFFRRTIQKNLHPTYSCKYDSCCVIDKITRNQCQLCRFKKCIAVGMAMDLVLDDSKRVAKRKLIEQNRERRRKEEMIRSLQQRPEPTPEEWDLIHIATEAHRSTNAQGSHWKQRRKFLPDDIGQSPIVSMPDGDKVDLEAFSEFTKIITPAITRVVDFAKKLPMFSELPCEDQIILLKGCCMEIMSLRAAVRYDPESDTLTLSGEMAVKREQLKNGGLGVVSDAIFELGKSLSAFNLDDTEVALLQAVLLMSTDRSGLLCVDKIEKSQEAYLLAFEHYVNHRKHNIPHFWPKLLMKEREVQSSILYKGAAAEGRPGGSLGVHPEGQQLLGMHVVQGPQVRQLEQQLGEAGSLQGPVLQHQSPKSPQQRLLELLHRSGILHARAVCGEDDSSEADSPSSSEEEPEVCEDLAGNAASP
THRB (gene 7068), sequence (P10828 whole entry, looked up, the tested form may be a part): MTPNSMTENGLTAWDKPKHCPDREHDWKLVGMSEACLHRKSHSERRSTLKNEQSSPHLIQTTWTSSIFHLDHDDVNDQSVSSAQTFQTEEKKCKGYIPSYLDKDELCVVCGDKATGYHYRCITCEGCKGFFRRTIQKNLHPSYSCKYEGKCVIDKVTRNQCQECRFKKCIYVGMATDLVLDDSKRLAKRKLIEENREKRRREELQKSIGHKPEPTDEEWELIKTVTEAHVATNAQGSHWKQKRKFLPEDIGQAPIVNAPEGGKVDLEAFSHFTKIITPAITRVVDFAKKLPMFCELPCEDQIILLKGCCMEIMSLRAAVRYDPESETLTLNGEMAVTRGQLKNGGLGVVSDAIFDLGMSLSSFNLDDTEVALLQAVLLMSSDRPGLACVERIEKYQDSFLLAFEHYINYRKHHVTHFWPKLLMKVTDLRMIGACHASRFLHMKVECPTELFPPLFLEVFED

`CC(O)[C@@H]1NC(=O)[C@H](CCCCN)NC(=O)[C@@H](Cc2c[nH]c3ccccc23)NC(=O)[C@H](Cc2ccccc2)NC(=O)[C@@H](NC(=O)[C@H](N)Cc2ccccc2)CSSC[C@@H](C(=O)N[C@H](CO)[C@@H](C)O)NC1=O` (some centres not stated): the molecule was called inactive in [1], in assay [2], in [3] and in [4].
Regarding `c1ccc2sc(SSc3nc4ccccc4s3)nc2c1`, the molecule was classed as inactive in assay [1], in assay [5], in [3], in assay [4] and in assay [6].
`COc1cc([C@H]2Oc3cc([C@H]4Oc5cc(O)cc(O)c5C(=O)[C@@H]4O)ccc3O[C@@H]2CO)ccc1O`: the AC50 was 86.2 µM (active) in [7] and 87.1 µM (active) in assay [6].
For `COc1c(N2C[C@@H]3CCCN[C@@H]3C2)c(F)cc2c(=O)c(C(=O)O)cn(C3CC3)c12`, the result in assay [7], in [5], in assay [3] and in assay [6] was inactive.
Take `O=C[C@H](O)[C@@H](O)[C@H](O)[C@H](O)CO`: the outcome in [7], in assay [5], in assay [2], in assay [4] and in [6] was inactive.
In the case of `CNC(=O)C[C@@H](N)C(=O)N[C@@H](C(=O)N[C@@H]1C(=O)N2[C@@H]1SC(C)(C)[C@@H]2C(=O)O)c1ccc(O)cc1`, the outcome in assay [7], in assay [4] and in assay [6] was inactive.
As for `COc1ccccc1N1CCN(CCCNc2cc(=O)n(C)c(=O)n2C)CC1`, the result in assay [7], in assay [5], in assay [2], in [4] and in assay [6] was inactive.
Take `Cc1ccc(/C(=C\CN2CCCC2)c2cccc(/C=C/C(=O)O)n2)cc1`: the molecule was called inactive in assay [2] and in assay [6].
Regarding `CCC(C)O` (configuration not stated), the result in [7], in [5] and in assay [4] was inactive.
On to `NCC[C@H](O)C(=O)N[C@@H]1C[C@H](N)[C@@H](O[C@H]2O[C@H](CN)[C@@H](O)[C@H](O)[C@H]2O)[C@H](O)[C@H]1O[C@H]1O[C@H](CO)[C@@H](O)[C@H](N)[C@H]1O`, for which the result in assay [7], in assay [5], in [2], in [3] and in assay [4] was inactive.
With `COc1cc([C@@H]2c3cc4c(cc3[C@H](O)[C@H]3COC(=O)[C@H]23)OCO4)cc(OC)c1OC`, the outcome in assay [7], in [5], in [2], in [3], in [6] and in [8] was inactive. The result (in the assay with THRA (gene 7067); with THRB (gene 7068); in [9]) was inactive.
In the case of `C=CCSCC1Nc2cc(Cl)c(S(N)(=O)=O)cc2S(=O)(=O)N1` (configuration not stated), the result in assay [7], in [5] and in assay [6] was inactive. The AC50 in assay [3] is 0.059 nM (active).
Take `NC(=O)C1c2ccccc2CCc2ccccc21`: the molecule was classed as inactive in assay [1] and in assay [3].
Consider `CCSc1ccc2c(c1)N(CCCN1CCN(C)CC1)c1ccccc1S2`, for which the outcome in [7], in [2], in assay [3], in assay [4] and in assay [6] was inactive.
Consider `C=CS(=O)(=O)O`, for which the result in [7], in assay [2], in assay [3], in [4] and in assay [6] was inactive.
`CC(=O)OCC(=O)[C@@]1(OC(C)=O)[C@@H](C)C[C@H]2[C@@H]3C[C@H](F)C4=CC(=O)C=C[C@]4(C)[C@@]3(F)[C@@H](O)C[C@@]21C`: the result (in [1]; in assay [5]; in assay [2]; in [4]; with PGR (gene 5241) [10]; in assay [11]) was inactive. The molecule was classed as inactive (in assay [12]; in the assay with PGR (gene 5241) [13]).
For the molecule `O=C(NCCN1CCOCC1)c1ccc(Cl)cc1`, the result in assay [7], in [5], in [2], in assay [3], in assay [4] and in assay [6] was inactive.

(Values after PubChem BioAssay (EPA / NIEHS).)
